Test results from PubChem BioAssay (Tox21).
Results filed as inconclusive are left out. Activity calls are given as the source filed them. Unless noted, calls come from the whole dose curve; as a rule, active = well fitted curve in the direction sought with a large enough effect in the repeat runs; inconclusive = weak or mixed curves; inactive = no such curve, though single readings can be large; an effect the other way counts as inactive or inconclusive.

What was measured:
[1] = target: Aryl hydrocarbon receptor (Homo sapiens) (UniProt P35869); experiment: qHTS assay to identify small molecule that activate the aryl hydrocarbon receptor (AhR) signaling pathway (AID 743085);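 note: HG2L7.5c1 human HepG2 liver cells with stably integrated DRE-driven firefly reporter; series mostly up to about 70 µM; nearly all actives have a fitted effect of over 15% in size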
In short: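 A multiplexed format paired cell viability (CellTiter-Fluor fluorescence) with AhR-dependent luciferase output (ONE-Glo luminescence) in the same wells of HepG2 DRE-luc cells after 24 h compound exposure at 37C.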

[2] = qHTS assay to identify small molecule that activate the aryl hydrocarbon receptor (AhR) signaling pathway - cell viability counter screen (AID 743086);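 note: HepG2 liver cells carrying the AhR DRE luciferase reporter; series mostly up to about 70 µM; nearly all actives have a fitted effect of over 45% in size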
In short: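 HepG2-AhR-luc (HG2L7.5c1) cells, 4000/well, were preincubated 5 h at 37C, exposed to compound in qHTS format for 24 hr at 37C, then given CellTiter-Fluor for 30 min; viability was read as fluorescence in the reporter wells.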

[3] = target: Peroxisome proliferator-activated receptor gamma (Homo sapiens) (UniProt P37231); experiment: qHTS assay to identify small molecule agonists of the peroxisome proliferator-activated receptor gamma (PPARg) signaling pathway (AID 743094; active = well fitted activation curve with a large enough effect in the signal ratio in the repeat runs, not every such curve was filed as active; the % refers to the signal ratio)
In short: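 Reporter activation was scored by fluorescence of cleaved LiveBLAzer B/G substrate (1 h, room temperature) in PPARg-bla HEK293H cells previously treated 17 h at 37C with DMSO-dissolved compounds.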

[4] = target: Peroxisome proliferator-activated receptor gamma (Homo sapiens) (UniProt P37231); experiment: qHTS assay to identify small molecule antagonists of the peroxisome proliferator-activated receptor gamma (PPARg) signaling pathway (AID 743191; calls by dose curve; note: series mostly up to about 63 µM; nearly all actives have a fitted effect of over 30% in size)
In short: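 GeneBLAzer PPARg UAS-bla HEK293H cells carrying a UAS-driven beta-lactamase reporter were plated at 3000 cells/well, preincubated 5 h at 37C, then given compound for 17 h at 37C; LiveBLAzer B/G FRET substrate was read after 1 h at room temperature.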

[5] = qHTS assay to identify small molecule antagonists of the peroxisome proliferator-activated receptor gamma (PPARg) signaling pathway - cell viability counter screen (AID 743194); note: nearly all actives have a fitted effect of over 55% in size
In short: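 PPARg-UAS-bla HEK293H cells were plated, rested 5 h at 37 C, then treated with compounds plus rosiglitazone (50 nM final) for 17 h at 37 C; viability was then read by CellTiter-Glo luminescence after 30 min at room temperature.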

[6] = qHTS assay for small molecule agonists of the antioxidant response element (ARE) signaling pathway (AID 743202; active = well fitted activation curve with a large enough effect in the signal ratio in the repeat runs, not every such curve was filed as active; the % refers to the signal ratio)
In short: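 Following a 16 h, 37 C exposure of reporter HepG2 cells (ARE-driven beta-lactamase, 2,000 cells/well) to compounds, FRET substrate was applied for 2 h at room temperature and fluorescence intensity recorded.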

[7] = qHTS assay for small molecule agonists of the antioxidant response element (ARE) signaling pathway - cell viability counter screen (AID 743203; calls by dose curve; note: nearly all actives have a fitted effect of over 55% in size)
In short: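 Viability counter screen: stably transfected ARE-bla HepG2 line, 16 hrs compound exposure at 37C/5% CO2, ATP-based CellTiter-Glo luminescence measured in the reporter wells.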

[8] = qHTS assay for small molecule activators of the heat shock response signaling pathway (AID 743210; active = well fitted activation curve with a large enough effect in the signal ratio in the repeat runs, with a control signal flat, not every such curve was filed as active; the % refers to the signal ratio; note: series mostly up to about 63 µM)
In short: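 Heat shock element–beta-lactamase HeLa reporter cells; qHTS with compounds for 5 h at 37 C; detection by FRET substrate fluorescence after 2.5 h at RT.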

[9] = qHTS assay to identify small molecule agonists of the peroxisome proliferator-activated receptor delta (PPARd) signaling pathway - cell viability counter screen (AID 743211); note: nearly all actives have a fitted effect of over 55% in size
In short: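 Tox21 library compounds, delivered in DMSO, were incubated 17 h with PPARd-bla HEK293H cells; cytotoxicity was taken from CellTiter-Glo luminescence read 30 min after reagent addition.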

[10] = target: Peroxisome proliferator-activated receptor delta (Homo sapiens) (UniProt Q03181); experiment: qHTS assay to identify small molecule agonists of the peroxisome proliferator-activated receptor delta (PPARd) signaling pathway (AID 743212; calls by dose curve)
In short: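 Beta-lactamase reporter read by fluorescence (LiveBLAzer B/G FRET, 2 h, room temperature). Test agents, in DMSO, incubated at 37 C with PPARd-bla HEK293H cells.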

[11] = qHTS assay to identify small molecule antagonists of the peroxisome proliferator-activated receptor delta (PPARd) signaling pathway - cell viability counter screen (AID 743213); note: nearly all actives have a fitted effect of over 50% in size
In short: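 Cytotoxicity counter screen: CellTiter-Glo luminescence read 30 min after addition, in the same wells as the reporter assay. There, PPARd UAS-bla HEK293H cells (3000/well) were treated 17 h at 37 C with compound and 300 nM L165041.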

[12] = target: Peroxisome proliferator-activated receptor delta (Homo sapiens) (UniProt Q03181); experiment: qHTS assay to identify small molecule antagonists of the peroxisome proliferator-activated receptor delta (PPARd) signaling pathway (AID 743215; active = well fitted inhibition curve with a large enough effect in the signal ratio in the repeat runs, not every such curve was filed as active; the % refers to the signal ratio;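 note: cells stimulated with agonist L165041 at 300 nM final during compound exposure; series mostly up to about 62 µM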)
In short: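 Plated HEK293H PPARd-bla cells rested 5 h at 37 C and 5% CO2. Compound, then agonist L165041 at 300 nM final, was added; 17 h at 37 C followed. Substrate loading, 2 h room temperature, fluorescence measured.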

[13] = qHTS assay to identify small molecule agonists of the farnesoid-X-receptor (FXR) signaling pathway - cell viability counter screen (AID 743218); note: nearly all actives have a fitted effect of over 45% in size
In short: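 Viability of FXR-bla HEK 293T cells is measured by ATP-based CellTiter-Glo luminescence following 16 h compound treatment at 37 C and a prior 2 h room-temperature beta-lactamase substrate step.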

[14] = target: Bile acid receptor (Homo sapiens) (UniProt Q96RI1); experiment: qHTS assay to identify small molecule agonists of the farnesoid-X-receptor (FXR) signaling pathway (AID 743220; active = well fitted activation curve with a large enough effect in the signal ratio in the repeat runs, not every such curve was filed as active; the % refers to the signal ratio)
In short: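 FXR-UAS-bla HEK 293T cells carrying a UAS-driven beta-lactamase reporter were plated for 5 h at 37C/5% CO2, then exposed to DMSO-dissolved Tox21 10K compounds for 16 h at 37C. A LiveBLAzer B/G FRET substrate was loaded for 2 h at room temperature before fluorescence reading.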

[15] = qHTS assay to identify small molecule antagonists of the farnesoid-X-receptor (FXR) signaling pathway - cell viability counter screen (AID 743221; active = well fitted cell-killing curve with a large enough effect in the repeat runs, not every such curve was filed as active; note: nearly all actives have a fitted effect of over 50% in size)
In short: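 Cytotoxicity is taken from ATP luminescence (CellTiter-Glo, 30 min, room temperature) in FXR-bla HEK 293T cells previously incubated 16 h at 37 C with compound and chenodeoxycholic acid at 50 uM final.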

[16] = target: Vitamin D3 receptor (Homo sapiens) (UniProt P11473); experiment: qHTS assay to identify small molecule agonists of the vitamin D receptor (VDR) signaling pathway (AID 743222; calls by dose curve)
In short: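 Fluorescence from cleaved LiveBLAzer B/G FRET substrate served as readout. VDR-bla cells had been treated 16 h at 37C with test compounds in DMSO, following a 4 h settling period, and substrate was loaded for 2 h at RT.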

[17] = target: Vitamin D3 receptor (Homo sapiens) (UniProt P11473); experiment: qHTS assay to identify small molecule antagonists of the vitamin D receptor (VDR) signaling pathway (AID 743223; active = well fitted inhibition curve with a large enough effect in the signal ratio in the repeat runs, not every such curve was filed as active; the % refers to the signal ratio)
In short: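 Quantitative HTS in VDR-bla reporter cells stimulated with 1alpha,25-dihydroxyvitamin D3, 3 nM final. Compound exposure 16 h, 37C, 5% CO2. Read-out: beta-lactamase FRET substrate fluorescence, 2 h RT.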

[18] = qHTS assay to identify small molecule agonists of the vitamin D receptor (VDR) signaling pathway - cell viability counter screen (AID 743224); note: series mostly up to about 63 µM; nearly all actives have a fitted effect of over 50% in size
In short: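 Compounds were pin-transferred onto VDR-bla cells plated 4 h earlier; following 16 h incubation at 37C, cell viability was quantified by CellTiter-Glo luminescence after 30 min at room temperature.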

[19] = qHTS assay for small molecule activators of the heat shock response signaling pathway - cell viability counter screen (AID 743209); note: nearly all actives have a fitted effect of over 50% in size
In short: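 Viability of HSE-bla HeLa cells is measured with CellTiter-Glo in the wells already used for the reporter read. Compound exposure lasts 5 h at 37 C, and luminescence is read after 30 min at room temperature.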

[20] = target: Bile acid receptor (Homo sapiens) (UniProt Q96RI1); experiment: qHTS assay to identify small molecule antagonists of the farnesoid-X-receptor (FXR) signaling pathway (AID 743217; active = well fitted inhibition curve with a large enough effect in the signal ratio in the repeat runs, not every such curve was filed as active; the % refers to the signal ratio)
In short: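 Screen of the Tox21 10K library in quantitative HTS format using FXR-UAS-bla HEK 293T reporter cells. Agonist chenodeoxycholic acid, 50 uM final, added with compounds; 16 h incubation at 37 °C; beta-lactamase FRET fluorescence measured.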

Measured: Potency

Vitamin D3 receptor (Homo sapiens), sequence (P11473 whole entry, looked up): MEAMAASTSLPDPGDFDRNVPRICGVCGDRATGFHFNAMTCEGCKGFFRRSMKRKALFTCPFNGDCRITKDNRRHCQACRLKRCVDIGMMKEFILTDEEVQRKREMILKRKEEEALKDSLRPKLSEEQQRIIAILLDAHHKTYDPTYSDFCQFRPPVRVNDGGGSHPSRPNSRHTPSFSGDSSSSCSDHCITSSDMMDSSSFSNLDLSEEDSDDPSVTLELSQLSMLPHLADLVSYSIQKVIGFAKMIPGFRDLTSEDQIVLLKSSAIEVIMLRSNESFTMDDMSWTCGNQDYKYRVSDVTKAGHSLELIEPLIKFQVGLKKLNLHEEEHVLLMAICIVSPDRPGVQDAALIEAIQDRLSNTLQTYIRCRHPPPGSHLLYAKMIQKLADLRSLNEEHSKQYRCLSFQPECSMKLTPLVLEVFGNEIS
Peroxisome proliferator-activated receptor gamma (Homo sapiens), sequence (P37231 whole entry, looked up): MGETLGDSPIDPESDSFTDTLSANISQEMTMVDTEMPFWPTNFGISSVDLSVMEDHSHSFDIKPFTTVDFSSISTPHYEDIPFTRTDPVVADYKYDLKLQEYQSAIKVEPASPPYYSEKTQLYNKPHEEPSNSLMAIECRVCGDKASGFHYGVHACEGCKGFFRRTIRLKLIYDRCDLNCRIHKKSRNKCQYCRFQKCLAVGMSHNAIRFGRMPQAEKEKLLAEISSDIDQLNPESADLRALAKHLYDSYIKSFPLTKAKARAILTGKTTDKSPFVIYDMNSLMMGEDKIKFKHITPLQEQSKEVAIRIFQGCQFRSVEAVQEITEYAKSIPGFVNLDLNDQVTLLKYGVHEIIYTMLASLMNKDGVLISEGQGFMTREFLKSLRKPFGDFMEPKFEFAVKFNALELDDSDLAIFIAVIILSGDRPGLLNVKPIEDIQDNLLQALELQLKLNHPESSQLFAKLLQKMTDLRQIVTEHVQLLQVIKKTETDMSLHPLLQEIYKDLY
Bile acid receptor (Homo sapiens), sequence (Q96RI1 whole entry, looked up): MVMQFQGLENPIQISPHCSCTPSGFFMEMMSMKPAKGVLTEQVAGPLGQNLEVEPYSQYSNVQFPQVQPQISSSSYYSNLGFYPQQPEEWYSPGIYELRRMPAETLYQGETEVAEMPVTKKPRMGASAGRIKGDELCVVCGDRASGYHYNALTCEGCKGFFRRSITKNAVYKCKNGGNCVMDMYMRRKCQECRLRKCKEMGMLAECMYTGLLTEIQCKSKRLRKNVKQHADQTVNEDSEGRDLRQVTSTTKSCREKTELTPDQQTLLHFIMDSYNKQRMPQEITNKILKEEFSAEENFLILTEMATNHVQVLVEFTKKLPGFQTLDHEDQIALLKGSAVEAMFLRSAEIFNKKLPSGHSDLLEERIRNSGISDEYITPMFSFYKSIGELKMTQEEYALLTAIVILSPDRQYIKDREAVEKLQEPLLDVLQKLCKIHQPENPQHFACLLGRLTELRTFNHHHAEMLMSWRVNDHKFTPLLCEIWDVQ
Peroxisome proliferator-activated receptor delta (Homo sapiens), sequence (Q03181 whole entry, looked up): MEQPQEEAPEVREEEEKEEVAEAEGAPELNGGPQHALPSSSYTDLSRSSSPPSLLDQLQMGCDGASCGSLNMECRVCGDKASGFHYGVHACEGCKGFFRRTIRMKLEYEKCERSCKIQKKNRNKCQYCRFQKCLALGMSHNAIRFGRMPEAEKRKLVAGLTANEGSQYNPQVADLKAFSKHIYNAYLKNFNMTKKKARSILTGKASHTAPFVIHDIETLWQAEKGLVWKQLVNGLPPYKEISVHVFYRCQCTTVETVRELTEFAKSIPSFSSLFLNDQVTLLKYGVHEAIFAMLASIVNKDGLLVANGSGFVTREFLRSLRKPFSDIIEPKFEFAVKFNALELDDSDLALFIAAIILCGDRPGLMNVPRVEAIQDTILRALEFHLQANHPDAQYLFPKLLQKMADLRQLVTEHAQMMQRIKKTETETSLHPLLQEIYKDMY
Aryl hydrocarbon receptor (Homo sapiens), sequence (P35869 whole entry, looked up): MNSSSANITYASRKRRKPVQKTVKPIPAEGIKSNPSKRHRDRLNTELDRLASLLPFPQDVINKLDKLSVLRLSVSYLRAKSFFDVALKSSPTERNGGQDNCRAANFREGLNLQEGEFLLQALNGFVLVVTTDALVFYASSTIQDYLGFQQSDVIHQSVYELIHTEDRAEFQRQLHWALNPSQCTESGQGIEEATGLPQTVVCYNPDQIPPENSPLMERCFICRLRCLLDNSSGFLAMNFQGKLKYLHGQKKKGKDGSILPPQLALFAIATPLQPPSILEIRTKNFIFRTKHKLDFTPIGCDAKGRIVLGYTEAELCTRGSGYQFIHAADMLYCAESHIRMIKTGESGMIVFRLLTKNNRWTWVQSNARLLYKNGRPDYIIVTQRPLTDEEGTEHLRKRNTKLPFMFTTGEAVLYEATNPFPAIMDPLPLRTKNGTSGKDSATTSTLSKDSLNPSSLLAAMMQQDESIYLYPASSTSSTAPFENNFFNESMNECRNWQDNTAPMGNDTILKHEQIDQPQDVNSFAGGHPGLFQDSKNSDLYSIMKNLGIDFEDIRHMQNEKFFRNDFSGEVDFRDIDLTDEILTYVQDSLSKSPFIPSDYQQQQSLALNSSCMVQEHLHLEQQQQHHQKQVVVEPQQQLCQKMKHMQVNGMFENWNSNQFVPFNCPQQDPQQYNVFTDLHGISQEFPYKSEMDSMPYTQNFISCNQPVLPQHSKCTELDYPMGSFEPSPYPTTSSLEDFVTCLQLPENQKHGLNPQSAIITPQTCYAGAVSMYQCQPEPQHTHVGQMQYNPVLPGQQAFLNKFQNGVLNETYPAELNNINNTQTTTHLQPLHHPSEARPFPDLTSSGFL

CO[C@H]1O[C@H](CO)[C@@H](O)[C@H](O)[C@H]1O
inactive: [1] | [2] | [3] | [4] | [5] | [6] | [7] | [8] | [9] | [10] | [11] | [12] | [13] | [14] | [15] | [16] | [17] | [18]

CCN(CC)CCNC(=O)c1ccc(NC(C)=O)cc1
inactive: [1] | [2] | [3] | [4] | [5] | [6] | [7] | [19] | [8] | [9] | [10] | [11] | [12] | [20] | [13] | [14] | [15] | [16] | [18]

COCC(O)CO (stereo not drawn)
inactive: [1] | [2] | [3] | [4] | [5] | [6] | [7] | [19] | [8] | [9] | [10] | [11] | [13] | [15] | [18]

CCC(C)=O
inactive: [1] | [2] | [3] | [4] | [5] | [6] | [7] | [19] | [8] | [9] | [10] | [11] | [13] | [15] | [16] | [17] | [18]

CCC(C(=O)OCCN(CC)CC)c1ccccc1 (stereo not drawn)
inactive: [1] | [2] | [3] | [4] | [5] | [6] | [8] | [9] | [10] | [11] | [12] | [13] | [15] | [16] | [17] | [18]

CC1=C(C=O)C(C)(C)CCC1
inactive: [1] | [2] | [3] | [4] | [5] | [7] | [19] | [8] | [9] | [10] | [11] | [20] | [13] | [15] | [16] | [18]

CCOC(=O)c1ccccc1C
inactive: [1] | [2] | [3] | [4] | [5] | [7] | [19] | [8] | [9] | [11] | [20] | [18]

CN1CCCN=C1/C=C/c1cccs1
inactive: [1] | [2] | [3] | [4] | [5] | [7] | [19] | [8] | [9] | [10] | [11] | [13] | [15] | [16] | [18]
